Data reported in the antibiotic and cytotoxicity screens of Wong et al. (2023).
About 3,300 (8.5%) of roughly 39,000 compounds were called active. Many of the other results were omitted from the sample, so actives are more common in it than they were.

Each compound was assayed on HepG2 (assay: cytotoxicity call (relative viability < 0.9)). Conditions: 10 µM.
With `COc1ccc(C=CC(=O)c2ccc(O)cc2O)cc1` the cytotoxicity call was “inactive”.
`Cc1ccc(S(=O)(=O)N(C)C[C@H]2Oc3c(NC(=O)c4ccncc4)cccc3C(=O)N([C@H](C)CO)C[C@@H]2C)cc1` was tested, and the cytotoxicity call was “inactive”.
In the case of `Cc1noc(C)c1NC(=O)N(C)C[C@@H]1OCCCC[C@H](C)Oc2ccc(NS(=O)(=O)c3ccccc3)cc2C(=O)N([C@@H](C)CO)C[C@H]1C`, the cytotoxicity call is reported as “inactive”.
With `O=C(Nc1ccc2ccccc2c1)c1ccc(Cl)cc1Cl` the cytotoxicity call was “inactive”.
With `COc1ccc(NC(=O)N(C)C[C@@H]2Oc3ncc(C#CC(C)C)cc3C(=O)N([C@@H](C)CO)C[C@H]2C)cc1` the cytotoxicity call was “inactive”.
`Cc1ccc(S(=O)(=O)Nc2ccc3c(c2)C(=O)N([C@@H](C)CO)C[C@H](C)[C@@H](CN(C)C(=O)Nc2cccc4ccccc24)OCCCC[C@@H](C)O3)cc1` was tested, and the cytotoxicity call was “inactive”.
`O=C(O)CCC(=O)NCc1cccnc1` was tested, and the cytotoxicity call was “inactive”.
For `COc1cc2c(cc1OC)-c1c(oc3c4c(ccc3c1=O)OC(C)(C)C=C4)CO2`, the cytotoxicity call was “active”.
For `Cc1ccc(S(=O)(=O)Nc2ccc3c(c2)CC(=O)N([C@@H](C)CO)C[C@H](C)[C@@H](CN(C)Cc2ccc(Cl)c(Cl)c2)O3)cc1`, the cytotoxicity call was “inactive”.
With `COc1ccc(CN(C)C[C@H]2OCCCC[C@H](C)Oc3ccc(NC(=O)NC4CCCCC4)cc3C(=O)N([C@@H](C)CO)C[C@@H]2C)cc1` the cytotoxicity call was “inactive”.
With `Nc1ncnc2c1ncn2C1OC(COP(=O)(O)O)C(O)C1O` (centres undefined) the cytotoxicity call was “inactive”.
`CCCCNC(=O)N1C[C@@H]2[C@H](CN)[C@@H]2C1` was tested, and the cytotoxicity call was “inactive”.
With `COCCOC(=O)C1=C(C)NC(C)=C(C(=O)OCC=Cc2ccccc2)C1c1cccc([N+](=O)[O-])c1` (centres undefined) the cytotoxicity call was “active”.
For `C[C@@H]1CN([C@H](C)CO)C(=O)c2cccc(NC(=O)NC3CCCCC3)c2O[C@@H]1CN(C)S(C)(=O)=O`, the cytotoxicity call was “inactive”.
In the case of `[O-][n+]1onc2c1CCc1c-2nn(-c2ccccc2)[n+]1[O-]`, the cytotoxicity call is reported as “inactive”.
For `Cc1cccc(S(=O)(=O)N2C[C@H](O)COC[C@@H]3O[C@@H](CC(=O)NCCCN4CCOCC4)CC[C@H]32)c1`, the cytotoxicity call was “inactive”.
In the case of `C[C@@H]1CN([C@@H](C)CO)C(=O)c2cccc(NC(=O)Nc3ccc(F)cc3)c2O[C@H]1CN(C)Cc1ccc(-c2ccccc2)cc1`, the cytotoxicity call is reported as “inactive”.
With `C[C@H](CO)N1C[C@H](C)[C@@H](CN(C)C(=O)Nc2ccccc2)OCCCC[C@H](C)Oc2ccc(NC(=O)C3CCCCC3)cc2C1=O` the cytotoxicity call was “inactive”.
For `C[C@@H]1CCCCO[C@H](CN(C)C(=O)NC2CCCCC2)[C@H](C)CN([C@H](C)CO)C(=O)c2cc(NC(=O)NC3CCCCC3)ccc2O1`, the cytotoxicity call was “active”.
With `C[C@H](CO)N1C[C@H](C)[C@H](CN(C)Cc2ccc(C(F)(F)F)cc2)Oc2ccc(NC(=O)Nc3ccc(F)cc3)cc2CC1=O` the cytotoxicity call was “active”.
For `C[C@H]1CN([C@@H](C)CO)C(=O)c2cccc(NC(=O)C3CC3)c2O[C@@H]1CN(C)C(=O)Nc1ccc2c(c1)OCO2`, the cytotoxicity call was “inactive”.
For `C[C@H](CO)N1C[C@H](C)[C@H](CN(C)Cc2ccc(C(=O)O)cc2)OCCCC[C@H](C)Oc2ccc(NS(=O)(=O)c3ccc(Cl)cc3)cc2C1=O`, the cytotoxicity call was “inactive”.
`C[C@@H]1CCCCO[C@@H](CN(C)C(=O)Nc2ccc(C(F)(F)F)cc2)[C@H](C)CN([C@H](C)CO)C(=O)c2cc(NC(=O)Cc3ccccc3)ccc2O1` was tested, and the cytotoxicity call was “active”.
For `Cc1cc(C)n(C(=O)Cn2cc([N+](=O)[O-])cn2)n1`, the cytotoxicity call was “inactive”.
In the case of `COc1ccc(CN(C)C[C@@H]2Oc3ccc(NC(=O)Nc4cccc5ccccc45)cc3CC(=O)N([C@H](C)CO)C[C@H]2C)cc1`, the cytotoxicity call is reported as “inactive”.
With `CO[C@H]1C[C@@H](O[C@@H]2/C(C)=C/C[C@@H]3C[C@@H](C[C@]4(CC[C@H](C)[C@@H](C5CCCCC5)O4)O3)OC(=O)[C@@H]3C=C(C)/C(=N/O)[C@H]4OC/C(=C\C=C\[C@@H]2C)[C@]43O)O[C@@H](C)[C@@H]1O` the cytotoxicity call was “inactive”.
With `CC(C)NC(=O)N(C)C[C@H]1Oc2ccc(NC(=O)Nc3ccc4c(c3)OCO4)cc2C(=O)N([C@@H](C)CO)C[C@@H]1C` the cytotoxicity call was “inactive”.
With `CC(=O)O.Cc1c(-c2ccc(O)cc2)n(Cc2ccc(OCCN3CCCCCC3)cc2)c2ccc(O)cc12` the cytotoxicity call was “active”.
For `CC1(C)CCC2(C(=O)O)CCC3(C)C(=CCC4C5(C)CCC(O)C(C)(CO)C5CCC43C)C2C1` (centres undefined), the cytotoxicity call was “inactive”.
With `NNC(=O)[C@H]1CCCNC1=O` the cytotoxicity call was “active”.
With `CC(C)(C)OC(=O)CC[C@]1(C(=O)NCc2ccccc2)N=C(c2ccc(OCCCO)cc2)O[C@H]1c1ccccc1` the cytotoxicity call was “active”.
For `C[C@@H]1CN([C@@H](C)CO)C(=O)c2cccc(NC(=O)Nc3cccc4ccccc34)c2O[C@@H]1CN(C)S(=O)(=O)c1cccs1`, the cytotoxicity call was “inactive”.
In the case of `C[C@@H]1CN([C@H](C)CO)C(=O)c2cc(NS(=O)(=O)c3ccc(Cl)cc3)ccc2O[C@@H]1CN(C)Cc1ccc(Cl)c(Cl)c1`, the cytotoxicity call is reported as “active”.
`Cn1cnc(S(=O)(=O)N[C@@H]2CC[C@@H](CC(=O)Nc3ccccc3)O[C@H]2CO)c1` was tested, and the cytotoxicity call was “inactive”.
`Cc1noc(C)c1NC(=O)Nc1ccc2c(c1)C(=O)N([C@H](C)CO)C[C@H](C)[C@@H](CN(C)S(=O)(=O)c1ccc(Cl)cc1)OCCCC[C@H](C)O2` was tested, and the cytotoxicity call was “inactive”.
For `C[C@@H]1CCCCO[C@@H](CN(C)CC2CC2)[C@@H](C)CN([C@H](C)CO)C(=O)c2cc(NC(=O)Nc3cccc4ccccc34)ccc2O1`, the cytotoxicity call was “inactive”.
For `Cc1ccc(S(=O)(=O)Nc2ccc3c(c2)C(=O)N([C@@H](C)CO)C[C@H](C)[C@@H](CN(C)C(=O)Nc2ccc(C(F)(F)F)cc2)OCCCC[C@H](C)O3)cc1`, the cytotoxicity call was “active”.
For `COc1ccc(C(N)=S)cn1`, the cytotoxicity call was “inactive”.
`C[C@H](CO)N1C[C@H](C)[C@H](CN(C)Cc2ccc(-c3ccccc3)cc2)Oc2ccc(NC(=O)CCC(F)(F)F)cc2CC1=O` was tested, and the cytotoxicity call was “inactive”.
For `COC(=O)Nc1nc2ccc(S(=O)c3ccccc3)cc2[nH]1` (centres undefined), the cytotoxicity call was “active”.
In the case of `Cc1noc(C)c1S(=O)(=O)N(C)C[C@@H]1Oc2ccc(NC(=O)NC3CCCCC3)cc2CC(=O)N([C@@H](C)CO)C[C@H]1C`, the cytotoxicity call is reported as “inactive”.
In the case of `O=c1c(O)c(-c2ccc(O)cc2)oc2ccccc12`, the cytotoxicity call is reported as “active”.
